# The list is not random: actives were taken first. Their share in the collection is about 19%.
# TDP1 cell noCPT: qHTS for Inhibitors of human tyrosyl-DNA phosphodiesterase 1 (TDP1): qHTS in cells in absence of CPT; DT40 Tdp1-/- hTDP1 cells, no CPT, ATP luminescence, 48 h; AID 686978, 2013; 420,000 compounds, 15% hits; Potency, µM (doses to about 46.2 µM), for inactives: at the highest dose activity change, negative = growth inhibition, actives largely listed as inhibitors; also: potency is read from the fitted curve at half-maximal effect; nearly all actives have a fitted effect of over 55% in size
#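 Growth of hTDP1-complemented DT40 Tdp1-knockout cells is measured by ATP luminescence after at least 48 hr compound exposure at 37 °C, with DMSO substituting for the 20 nM CPT used in the parallel screen.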
# HT1080NT lethal: kills 2HG-producing HT-1080-NT fibrosarcoma cells | 360,000 compounds, 1.6% hits | HT-1080-NT fibrosarcoma viability, CellTiter-Glo ATP luminescence, 48 h | Potency, µM (highest dose often 46.1 µM), for the others: at the highest dose activity, negative = less viability, usual class: cytotoxic;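 also: NT is the 2HG producing partner of a matched IDH1 knockdown line; potency is read from the fitted curve at half-maximal effect; 0% = DMSO-treated cells and -100% = media-only wells without cells; nearly all actives have a fitted effect of over 55% in size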
#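 Fibrosarcoma NT cells, 750 per well in 5% FBS RPMI, were exposed to compound for 48 hours. Viability: CellTiter-Glo luminescence.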
# IL-1B inflam inh: inflammasome signaling inhibition, IL-1 beta readout. THP-1 LPS/ATP IL-1B secretion, AlphaLISA, 16 h; active compounds read low. activity change, % at 57.5 µM. 360,000 compounds, 4.7% hits; in the data active = activity change below about -50%; inconclusive = mostly about -30% to -49%
#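 Secreted IL-1B measured by AlphaLISA bead assay after 16 h compound exposure of THP-1 cells; compounds (final up to 57.5 uM) added 1 h before LPS (250 ng/mL) and ATP (1.25 mM) stimulation; lower signal means less secretion.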
# HT1080 IDH1KD tx: toxicity to HT-1080 IDH1 knockdown cells (counter line) | Potency, µM (titrated, usually from 46.1 µM), without a hit: at the highest dose activity, negative = toxicity, usual class: cytotoxic | AID 686971 | 360,000 compounds, 2% hits | HT-1080 IDH1 knockdown viability, ATP luminescence, 48 h;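 also: potency is read from the fitted curve at half-maximal effect; 0% = DMSO wells and -100% = cell-free medium wells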
#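 IDH1KD HT-1080 cells, 750/well, RPMI + 5% FBS; compound pinned after 2 h settling; 48 h, 37 °C; CellTiter-Glo luminescence; % activity normalised to DMSO and no-cell wells; curves fitted, classed by r2 and efficacy.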
# TDP1 cell CPT: DT40-hTDP1 cell growth loss with CPT; chicken DT40 Tdp1-/-;hTDP1 cells + 20 nM CPT, ATP luminescence, 48 h; Potency, µM (top dose mostly 46.2 µM), for the others: top-dose activity change, negative = growth inhibition, hits mostly inhibitors; 420,000 compounds, 12% hits; AID 686979; also: potency is read from the fitted curve at half-maximal effect; nearly all actives have a fitted effect of over 55% in size
#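 Chicken DT40 Tdp1-/- cells stably complemented with human TDP1 were seeded at 400 cells/well in medium containing 20 nM camptothecin, exposed to pin-transferred compounds, and grown at 37 °C for at least 48 hr. Viability was read as ATP luminescence.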
# ELG1 repair inh: inhibitors of ELG1-dependent DNA repair in HEK293T cells | 330,000 compounds, 2.3% hits | Potency, µM (highest dose often 46.1 µM), inactives show top-dose activity change, negative = inhibition, usual class: inhibitors | HEK293T ELG1-luciferase reporter, luminescence, 16 h; DNA damage induced by 5-fluorouridine; also: potency is read from the fitted curve at half-maximal effect; nearly all actives have a fitted effect of over 55% in size
#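 DMSO vehicle served as the neutral condition. Each well held 2,000 cells given 5-fluorouridine plus compound; after 16 hr at 37 °C/5% CO2, ONE-Glo was added and luciferase measured 30 min later.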
# An asterisk follows results filed as active; ? = inconclusive; / = no result shown; [ ] = remark or other dose. Unless noted, calls follow the shape of the dose curve; as a rule, active = well fitted curve in the direction sought with a large enough effect; inconclusive = small, poorly fitted or top-dose-only effect, or another doubt; inactive = no such curve, though single readings can be large; an effect the other way counts as inactive or inconclusive. Unless noted, % is scaled to controls: 0 for no effect and ±100 for the full control effect.
SMILES,TDP1 cell noCPT,HT1080NT lethal,IL-1B inflam inh,HT1080 IDH1KD tx,TDP1 cell CPT,ELG1 repair inh
COc1ccccc1C/C(N)=N/OC(=O)c1ccc(C)c([N+](=O)[O-])c1,?,-2.1%[9.24 µM],8.8,10µM*,?,11.4%
CCNC(=O)c1sc2ncnc(NCCCN3CCOCC3)c2c1C,-13.8%,/,/,/,13.2%[9.04 µM],/
O=C(N/N=C/c1sc(N2CCOCC2)nc1-c1ccccc1)c1ccccc1O,?,?,9.7,?,-28.8%,18.4µM*
Cc1cc(C)cc(C(=O)OCC(=O)Nc2ncccn2)c1,-8.1%,4.7%,-18.2,12.6%,-0.6%,13.1%
COc1cc(-c2nnc(SCC(=O)N3c4ccccc4Sc4ccccc43)o2)cc(OC)c1OC,8.2µM*,10.9%,-3.2,13.2%,?,7.31µM*
Fc1ccc(Oc2ncccn2)c(F)c1,-1.3%,6.3%,26.9,3.2%,0.7%,9.6%
COCCNc1nc2c(c(=O)n(C)c(=O)n2C)n1Cc1cccc(C(F)(F)F)c1,3.66µM*,-9.0%,-18.0,-9.3%,3.26µM*,-12.8%
CC(=O)c1ccc(F)c(-c2cc(C)cc3c2OC(CNC(=O)C(C)n2nc(C)cc2C)C3)c1 (stereo not given),-20.5%,/,/,/,0.3%[9.04 µM],/
O=S(=O)(c1ccc(Br)cc1Cl)N1CCN(CCO)CC1,-5.2%,0.2%,44.8,2.9%,-6.3%,12.4%
Cn1c(=O)c2c(nc(N3CCOCC3)n2CCc2ccccc2)n(C)c1=O,-8.2%,0.6%,16.7,-2.2%,-22.7%,-3.0%
Cc1ccc2[nH]c(=O)c3cc(C(=O)N(C)C4CCCCC4)sc3c2c1,10.2%,3.9%,/,0.5%,-3.0%,12.8%
Cc1ccc(Cn2c(CN(C)Cc3ccccc3)nc3c2c(=O)n(C)c(=O)n3C)cc1,?,-1.4%,-9.3,-7.5%,?,?
COc1ccc(C(NC(C)=O)c2ccc3cccnc3c2O)c(OC)c1 (stereo not given),2.91µM*,?,111.1,6.51µM*,3.66µM*,?
CCC(C)(C)n1nnnc1C(c1cc2cc(C)cc(C)c2[nH]c1=O)N1CCCC1 (stereo not given),?,-1.9%,-50.6*,-17.2%,?,14.6µM*
O=C(Nc1ccccc1)N1CCCN(c2nccc(C(F)(F)F)n2)CC1,?,27.6%,-4.7,12.3%,29.1µM*,9.6%
CCOC(=O)C1=C(C)NC2=C(C(=O)CC(c3cccs3)C2)C1c1cccs1 (stereo not given),?,?,?,14.6µM*,?,?
Cc1cccc(Oc2ccc(NC(=O)C3=CC=CN4CCS(=O)(=O)N=C34)cc2)c1,-0.8%,2.6%,16.2,-5.1%,?,-0.8%
COc1cccc(Nc2nc3cc(C)ccc3cc2C)c1,?,-5.6%,-4.1,-6.2%,?,/
CN(Cc1ccccc1)Cc1nc2c(c(=O)n(C)c(=O)n2C)n1Cc1ccc(F)cc1,?,0.4%,39.6,0.9%,?,18.4µM*
COc1cc(OC)cc(C(=O)OCC(=O)Nc2ccc(N3CCCCC3)cc2)c1,-20.0%,-0.4%,23.3,-23.0%,-23.0%,?
COc1ccccc1NC(=O)CN1CCN(c2ccc(Cl)cc2)CC1,16.4µM*,-3.5%,22.4,-0.5%,20.6µM*,-0.6%
O=c1[nH][nH]c2c1[C@H](c1ccccc1)O[C@H](C1CCCCC1)C2,-28.8%,-16.0%,-15.9,-19.5%,-28.4%,/
COCCNc1nc(Nc2ccc(C(=O)OC)cc2)c2sccc2n1,16.4µM*,-25.2%,19.4,?,11.6µM*,/
COc1ccc(CNc2ncnc3nc[nH]c23)cc1OC,-10.7%,/,/,/,?,/
CC(/C=C/c1ccccc1)=N\NC(N)=S,20.6µM*,2.6%,0.0,-13.9%,18.4µM*,?
SMILES,TDP1 cell noCPT,HT1080NT lethal,IL-1B inflam inh,HT1080 IDH1KD tx,TDP1 cell CPT,ELG1 repair inh
CCN(CC)c1cc2c(cc1F)c(=O)c(S(=O)(=O)c1ccccc1)cn2C,?,/,/,/,-28.2%,/
CC(C)CCn1c(=O)c2ccccc2c2ccccc2c1=O,?,-10.6%,16.3,-16.4%,-16.8%,1.5%
COC(=O)[C@]12CCCCC=C1N(CCC1=CCCCC1)C(=O)[C@H](CC(=O)N1CCN(C(=O)C3CC3)CC1)C2,16.4µM*,6.0%,-4.2,-5.2%,?,/
Cc1ncc(CO)c(/C=N/NC(=S)Nc2cccc(Cl)c2)c1O,16.4µM*,-11.8%,34.9,-24.1%,?,?
CCOC(=O)c1c(CC(C)C)csc1NC(=O)COC(=O)c1ccc(O)cc1,18.4µM*,-3.2%,31.2,-1.0%,23.1µM*,-27.0%
COc1cccc(CCNC(=O)c2ccc(Cn3c(SCc4ccccc4)nc4cccnc43)cc2)c1,20.6µM*,/,/,/,?,/
CCOc1cccc(C(=O)Nc2ccc(N3CCCC3)cc2)c1,16.4µM*,-6.8%,-29.2,-24.0%,-18.7%,?
O=C(CN1c2cccc3cccc(c23)S1(=O)=O)Nc1c(F)c(F)c(F)c(F)c1F,-0.5%,-4.6%,-1.6,13.9%,-9.1%,18.0%
CCOc1ccccc1NC(=O)c1c(NCc2ccc(C)o2)sc2c1CCC(C)C2 (stereo not given),-16.4%,/,/,/,-11.1%,/
CC[C@@]1(c2ccccc2C)C(=O)N(C(=O)OC)N1C(=O)OC,?,8.7%,-58.1*,14.9%,13µM*,-4.4%
CCOC(=O)c1nnn(CC(=O)N2N=C(c3cccc4ccccc34)CC2c2ccccc2)c1C(=O)OCC (stereo not given),20.6µM*,-5.3%,-25.8,-2.7%,?,?
O=S(=O)(c1ccccc1)c1nc(-c2ccccc2)oc1N1CCCC1,-7.6%,16.8%,-6.3,17.3%,-0.9%,6.3%
COc1cccc2sc(=NC(=O)CS(=O)(=O)c3ccc(Cl)cc3)n(C)c12,2.31µM*,-9.4%,49.2,?,7.31µM*,-0.1%
COc1ccc(CCN=c2c([N+](=O)[O-])nn(-c3cccc(C)c3)n2O)cc1OC,?,-23.9%,-19.9,-22.3%,10.3µM*,?
CN(C)C(CNC(=O)CSc1nc2ccccc2c(=O)n1Cc1ccco1)c1ccccc1 (stereo not given),-14.9%,1.6%,-9.9,-9.2%,-0.3%,23.8%
O=C1NC[C@@H](CCCCN2C[C@H](Cc3ccc(O)cc3)N(CCc3ccc(O)cc3)C(=O)C2=O)N(CCc2ccc(O)cc2)C1=O,-7.7%,21.8%,-3.3,12.8%,3.3%,/
COc1ccc(CCNC(=O)CN2C(=O)COc3ccc(S(=O)(=O)N4CCOCC4)cc32)cc1OC,18.7%,11.4%,0.1,29.2%,-24.9%,2.8%
